Measured values from PubChem BioAssay (NCI).
About 83,000 compounds went through this panel and 20% of them were active in at least one assay; those are over-represented in the sample as a whole.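 Cell lines were cultured in 96-well plates, exposed to a single compound concentration, and assessed for percent growth 48 hours later.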 The source made the active and inactive calls. How the source made its calls: active means growth percent below 10; inactive means the rest.

Columns and labels:
Assay in all cases: NCI-60 one-dose screen, 48 h (100 = growth as untreated, 0 = no growth, -100 = all killed)
Details in all cases: 10 µM unless noted
SR leukemia = system: SR leukemia
RPMI-8226 leukemia = system: RPMI-8226 leukemia
OVCAR-8 ovarian = system: OVCAR-8 ovarian
OVCAR-5 ovarian = system: OVCAR-5 ovarian
OVCAR-4 ovarian = system: OVCAR-4 ovarian
SK-OV-3 ovarian = system: SK-OV-3 ovarian
IGROV1 ovarian = system: IGROV1 ovarian
OVCAR-3 ovarian = system: OVCAR-3 ovarian
HS 578T breast = system: HS 578T breast
NCI/ADR-RES ovarian = system: NCI/ADR-RES ovarian

Measured: growth

CC(C)(CCCN=C(N)Nc1ccc(Cl)cc1)c1ccc(F)cc1
active: SR leukemia -13.6%
inactive: RPMI-8226 leukemia 11% | OVCAR-8 ovarian 87.3% | OVCAR-5 ovarian 75.8% | OVCAR-4 ovarian 54.4% | SK-OV-3 ovarian 94.7% | IGROV1 ovarian 55.2% | OVCAR-3 ovarian 71.2% | HS 578T breast 83.2% | NCI/ADR-RES ovarian 73.8%

COc1ccc(C(=O)COc2ccc(/C=C3\COc4ccc(OC)cc4C3=O)cc2)cc1
inactive: OVCAR-8 ovarian 44.3% | OVCAR-5 ovarian 108% | OVCAR-4 ovarian 92.1% | SK-OV-3 ovarian 105% | OVCAR-3 ovarian 104% | HS 578T breast 81.7% | NCI/ADR-RES ovarian 80.7%
active: SR leukemia 2.54% | RPMI-8226 leukemia -5.51%

Fc1ccc(CNc2cccc3[nH]c(C(F)(F)F)nc23)cc1
inactive: SR leukemia 66% | RPMI-8226 leukemia 36.5% | OVCAR-8 ovarian 90.1% | OVCAR-5 ovarian 90.2% | OVCAR-4 ovarian 89.3% | SK-OV-3 ovarian 97.9% | IGROV1 ovarian 109% | OVCAR-3 ovarian 76.6% | HS 578T breast 82.3% | NCI/ADR-RES ovarian 100%

O=[N+]([O-])c1ccc(Nc2nc(NCCN3CCOCC3)ncc2[N+](=O)[O-])cc1
inactive: SR leukemia 107% | RPMI-8226 leukemia 100% | OVCAR-8 ovarian 99.5% | OVCAR-5 ovarian 98.6% | OVCAR-4 ovarian 85.4% | SK-OV-3 ovarian 93.4% | OVCAR-3 ovarian 102% | HS 578T breast 87.8% | NCI/ADR-RES ovarian 89.8%

COc1ccc(S(=O)(=O)N2CCCCC2)cc1NC(=O)c1[nH]c(C)c2c1CCCCC2=O
inactive: SR leukemia 34.3% | RPMI-8226 leukemia 10.1% | OVCAR-8 ovarian 32.8% | OVCAR-5 ovarian 48.4% | OVCAR-4 ovarian 42% | SK-OV-3 ovarian 19.7% | IGROV1 ovarian 15.3% | OVCAR-3 ovarian 23.5% | HS 578T breast 15.4% | NCI/ADR-RES ovarian 28.3%

COc1ccc(-n2nc(C)c3c(Nc4ccc(NC(=O)Nc5cccc(C(F)(F)F)c5)cc4)ncnc32)cc1
inactive: SR leukemia 21.2% | SK-OV-3 ovarian 16.9%
active: RPMI-8226 leukemia -10.9% | OVCAR-8 ovarian 2.63% | OVCAR-5 ovarian 2.66% | OVCAR-4 ovarian 7.24% | IGROV1 ovarian 7.48% | OVCAR-3 ovarian -31.6% | HS 578T breast -6.67% | NCI/ADR-RES ovarian 4.85%

COc1ccc(-n2nc(C)c3c(Nc4ccc(NC(=O)Nc5c(Cl)cccc5Cl)cc4)ncnc32)cc1
inactive: SR leukemia 32.2% | RPMI-8226 leukemia 50.7% | OVCAR-8 ovarian 56% | OVCAR-5 ovarian 97.8% | OVCAR-4 ovarian 60.9% | SK-OV-3 ovarian 83.3% | OVCAR-3 ovarian 40.8% | HS 578T breast 71.7%

O=C1c2cc3c(cc2-c2c1c1ccc(Cl)cc1c(=O)n2CCCN1CCOCC1)OCO3
active: SR leukemia 4.71%
inactive: RPMI-8226 leukemia 60.8% | OVCAR-8 ovarian 70.9% | OVCAR-5 ovarian 109% | OVCAR-4 ovarian 91.9% | SK-OV-3 ovarian 33.4% | IGROV1 ovarian 82.6% | OVCAR-3 ovarian 86.5% | HS 578T breast 108% | NCI/ADR-RES ovarian 45.9%

CCOC(=O)n1cc(-c2nonc2-c2cn(C)c3ncccc23)c2ccccc21
inactive: SR leukemia 60.5% | RPMI-8226 leukemia 77.9% | OVCAR-8 ovarian 92.6% | OVCAR-5 ovarian 94.2% | OVCAR-4 ovarian 71.3% | SK-OV-3 ovarian 77.6% | OVCAR-3 ovarian 85.6% | HS 578T breast 77.7% | NCI/ADR-RES ovarian 73.1%

CC(=O)OC[C@H]1O[C@H](OC(C)=O)[C@H](NC(=O)/C=C/CCl)[C@@H](OC(C)=O)[C@@H]1OC(C)=O
inactive: SR leukemia 44.5% | RPMI-8226 leukemia 71.7% | OVCAR-8 ovarian 81.6% | OVCAR-5 ovarian 84.5% | OVCAR-4 ovarian 68.2% | SK-OV-3 ovarian 57.2% | IGROV1 ovarian 93.9% | OVCAR-3 ovarian 30.6% | HS 578T breast 92% | NCI/ADR-RES ovarian 90.7%

CC1=C/C(=C(\c2ccc(N(C)C)cc2)c2ccc([N+](C)(C)C)cc2)C=CC1=[N+](C)C
inactive: SR leukemia 60.8% | OVCAR-8 ovarian 36.2% | OVCAR-5 ovarian 115% | OVCAR-4 ovarian 89.3% | SK-OV-3 ovarian 94% | IGROV1 ovarian 94.4% | OVCAR-3 ovarian 86.6% | HS 578T breast 55% | NCI/ADR-RES ovarian 100%
active: RPMI-8226 leukemia 2.54%

CC(=O)c1cc2c(N)c(C(=O)Nc3cccc4ccccc34)sc2nc1C
inactive: SR leukemia 12.7% | RPMI-8226 leukemia 10.2% | OVCAR-8 ovarian 21.5% | OVCAR-5 ovarian 64% | OVCAR-4 ovarian 59.6% | SK-OV-3 ovarian 26.8% | IGROV1 ovarian 34.7% | HS 578T breast 38.2% | NCI/ADR-RES ovarian 16.3%
active: OVCAR-3 ovarian -5.38%

O=[N+]([O-])c1cnc(N2CCN(CC3CC3)CC2)nc1N1CCN(CC2CC2)CC1
inactive: SR leukemia 115% | RPMI-8226 leukemia 100% | OVCAR-8 ovarian 104% | OVCAR-5 ovarian 92.2% | OVCAR-4 ovarian 95% | SK-OV-3 ovarian 111% | IGROV1 ovarian 90.6% | OVCAR-3 ovarian 98.6% | HS 578T breast 77.5% | NCI/ADR-RES ovarian 90.2%

O=C1Nc2c(ccc(Cl)c2Cl)/C1=C\c1ccc(C(F)(F)F)cc1
inactive: SR leukemia 104% | RPMI-8226 leukemia 62.8% | OVCAR-8 ovarian 85.1% | OVCAR-5 ovarian 83.9% | OVCAR-4 ovarian 75.1% | SK-OV-3 ovarian 88.2% | IGROV1 ovarian 54.1% | OVCAR-3 ovarian 68.2% | HS 578T breast 63.9% | NCI/ADR-RES ovarian 85.8%

O=C1c2cc3c(cc2-c2c1c1cc(F)c(F)cc1c(=O)n2CCCn1ccnc1)OCO3
inactive: OVCAR-8 ovarian 12.1% | OVCAR-4 ovarian 20.9% | IGROV1 ovarian 21.2% | HS 578T breast 52.5%
active: SR leukemia -2.4% | RPMI-8226 leukemia -10.1% | OVCAR-5 ovarian 2.22% | SK-OV-3 ovarian 6.12% | OVCAR-3 ovarian -7.17% | NCI/ADR-RES ovarian 6.95%

O=C(NCCN1CCOCC1)Nc1ccc(-c2cc3c(Nc4ccc(Oc5cccc(C(F)(F)F)c5)c(Cl)c4)ncnc3s2)cc1
active: SR leukemia 4.83% | RPMI-8226 leukemia -14.8% | HS 578T breast -3.09%
inactive: OVCAR-8 ovarian 41.1% | OVCAR-5 ovarian 36.2% | OVCAR-4 ovarian 39.2% | SK-OV-3 ovarian 24.5% | IGROV1 ovarian 28.3% | OVCAR-3 ovarian 41.1% | NCI/ADR-RES ovarian 77.2%

O=C1/C(=C/C(Cl)=C/c2ccccc2)SC(=S)N1CCc1ccc(O)cc1
active: RPMI-8226 leukemia 2.88% | OVCAR-5 ovarian -20.3% | IGROV1 ovarian -36.6% | OVCAR-3 ovarian -7.98% | NCI/ADR-RES ovarian 9.23%
inactive: SR leukemia 13.3% | OVCAR-8 ovarian 16.7% | OVCAR-4 ovarian 30.7% | SK-OV-3 ovarian 34.8% | HS 578T breast 37.5%

Cc1ccc2c(C(C[N+](=O)[O-])c3ccccc3)c(-c3ccccc3)[nH]c2c1 (stereo not given)
inactive: SR leukemia 25.4% [9.5 µM] | RPMI-8226 leukemia 24.4% [9.5 µM] | OVCAR-8 ovarian 29.6% [9.5 µM] | OVCAR-5 ovarian 52.2% [9.5 µM] | OVCAR-4 ovarian 59.8% [9.5 µM] | SK-OV-3 ovarian 19.3% [9.5 µM] | IGROV1 ovarian 27.4% [9.5 µM] | NCI/ADR-RES ovarian 10.9% [9.5 µM]
active: OVCAR-3 ovarian 3.85% [9.5 µM] | HS 578T breast 1.97% [9.5 µM]

COc1cccc(/C=C2\Oc3cc(OCCN4CCCC4)ccc3C2=O)c1
inactive: SR leukemia 22.2% | RPMI-8226 leukemia 91.7% | OVCAR-8 ovarian 98.4% | OVCAR-5 ovarian 100% | OVCAR-4 ovarian 111% | SK-OV-3 ovarian 108% | IGROV1 ovarian 98.6% | OVCAR-3 ovarian 97% | HS 578T breast 91.8% | NCI/ADR-RES ovarian 93.8%

CCOc1ccc(-n2nc(C(=O)Nc3ccccc3)nc2-c2cc(OC)c(OC)c(OC)c2)cc1
inactive: SR leukemia 17% | RPMI-8226 leukemia 47.4% | OVCAR-8 ovarian 61.6% | OVCAR-5 ovarian 84.1% | OVCAR-4 ovarian 59.5% | SK-OV-3 ovarian 51% | OVCAR-3 ovarian 43.2% | HS 578T breast 39.6%

O=C(CCCCC(=O)N/N=C\c1ccccc1O)N/N=C\c1ccccc1O
inactive: SR leukemia 19.7% | RPMI-8226 leukemia 50.2% | OVCAR-8 ovarian 41.7% | OVCAR-5 ovarian 59% | OVCAR-4 ovarian 70.3% | SK-OV-3 ovarian 40.3% | IGROV1 ovarian 27.2% | HS 578T breast 71% | NCI/ADR-RES ovarian 41.6%

NC(=O)c1cc(Br)ccc1NC(=O)/C=C/c1ccccc1
active: SR leukemia -10.1% | OVCAR-3 ovarian -12.2%
inactive: RPMI-8226 leukemia 24.4% | OVCAR-8 ovarian 54.4% | OVCAR-5 ovarian 49.9% | OVCAR-4 ovarian 35.8% | SK-OV-3 ovarian 31.1% | IGROV1 ovarian 86.6% | HS 578T breast 16.3% | NCI/ADR-RES ovarian 11%

COc1cc(-c2nn(C)nc2-c2cc3ccccc3s2)cc(OC)c1OC
inactive: SR leukemia 21.6% | RPMI-8226 leukemia 20.7% | OVCAR-8 ovarian 28% | OVCAR-5 ovarian 57.2% | OVCAR-4 ovarian 57.1% | SK-OV-3 ovarian 21.2% | IGROV1 ovarian 39% | HS 578T breast 19.3%
active: OVCAR-3 ovarian 0.446% | NCI/ADR-RES ovarian 9.9%

O=S(=O)(Nc1ccc(NS(=O)(=O)c2ccccc2)c(Cl)c1)c1ccccc1
inactive: SR leukemia 90.9% | RPMI-8226 leukemia 90.8% | OVCAR-8 ovarian 103% | OVCAR-5 ovarian 108% | OVCAR-4 ovarian 100% | SK-OV-3 ovarian 104% | OVCAR-3 ovarian 104% | HS 578T breast 103% | NCI/ADR-RES ovarian 100%

COc1cc(C(=O)Oc2ccccc2OC(=O)c2cc(OC)c(OC)c(OC)c2)cc(OC)c1OC
inactive: SR leukemia 103% | RPMI-8226 leukemia 76.2% | OVCAR-8 ovarian 92.1% | OVCAR-5 ovarian 97.4% | OVCAR-4 ovarian 105% | SK-OV-3 ovarian 84.9% | IGROV1 ovarian 101% | OVCAR-3 ovarian 97.7% | NCI/ADR-RES ovarian 95.7%
